Compounds without any hit were thinned out: in the full panel of roughly 83,000, 20% have a hit.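 Percent growth is the endpoint: 0 to 100 indicates growth inhibition (40 means 60% inhibition), 0 means no net growth, and negative values indicate cell death.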
Legend:
Assay in all cases: NCI-60 one-dose screen, 48 h (100 = growth as untreated, 0 = no growth, -100 = all killed); active = growth percent below 10; inactive = the rest
[1] = system: DU-145 prostate; settings: 10 µM unless noted
[2] = system: K-562 leukemia; settings: 10 µM unless noted
[3] = system: MALME-3M melanoma; settings: 10 µM unless noted
[4] = system: RXF 393 renal; settings: 10 µM unless noted
[5] = system: SF-295 CNS; settings: 10 µM unless noted
[6] = system: UACC-257 melanoma; settings: 10 µM unless noted
[7] = system: M14 melanoma; settings: 10 µM unless noted
[8] = system: LOX IMVI melanoma; settings: 10 µM unless noted
[9] = system: SK-MEL-2 melanoma; settings: 10 µM unless noted
[10] = system: A498 renal; settings: 10 µM unless noted
[11] = system: HL-60(TB) leukemia; settings: 10 µM unless noted
[12] = system: CCRF-CEM leukemia; settings: 10 µM unless noted
[13] = system: OVCAR-4 ovarian; settings: 10 µM unless noted
[14] = system: IGROV1 ovarian; settings: 10 µM
[15] = system: OVCAR-3 ovarian; settings: 10 µM unless noted
[16] = system: BT-549 breast; settings: 10 µM
[17] = system: HCC-2998 colon; settings: 10 µM unless noted
[18] = system: SK-MEL-5 melanoma; settings: 10 µM unless noted
[19] = system: UACC-62 melanoma; settings: 10 µM unless noted
[20] = system: SR leukemia; settings: 10 µM

Measured: growth

COC(C)(C)CCC[C@H](C)C/C=C/C(C)=C/C(=O)OC(C)C
inactive: [1] 113% | [2] 85.3% | [3] 85.9% | [4] 104% | [5] 98.2% | [6] 101% | [7] 100% | [8] 92.9% | [9] 97.1% | [10] 110% | [11] 79.8% | [12] 78% | [13] 90% | [14] 99.7% | [15] 111% | [16] 103% | [17] 101%

S=P(NC1CCCCC1)(N1CC1)N1CC1
inactive: [1] 108% | [2] 61.4% | [3] 106% | [4] 102% | [5] 110% | [6] 116% | [7] 105% | [18] 97% | [19] 91.4% | [8] 96.5% | [9] 114% | [10] 96.2% | [11] 91.3% | [12] 102% | [20] 104% | [13] 100% | [14] 97.3% | [15] 112% | [16] 120% | [17] 131%

CC(N)Cc1ccc(O)cc1 (configuration not stated)
inactive: [1] 112% | [2] 94.8% | [3] 98.6% | [4] 112% | [5] 118% | [6] 94.6% | [7] 99.9% | [18] 103% | [19] 105% | [8] 99.2% | [9] 94.8% | [10] 80.7% | [11] 90.2% | [12] 93.9% | [20] 55.4% | [13] 124% | [14] 111% | [15] 108% | [16] 126% | [17] 111%

From PubChem BioAssay (NCI)
